Results published in PubChem BioAssay AID1159580 (chemical genetic matrix, 2015).
Out of some 5,500 compounds screened, about 2,000 (36%) were called active. Inconclusive results (about 18%) are left out. No stated cut-off is given here; in the data, active means normalized growth mostly below about 0.91 (no sharp cut-off); inconclusive means no clear call, values can overlap the other calls; inactive means mostly above about 0.92. Some of the results follow.

Experiment: chemical genetic growth profiling, strain panel (AID 1159580);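 further: tested at 20 µM; growth read once vehicle control cultures reached saturation at 30 °C; 1 = growth at the plate median or of vehicle wells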
Details: S. cerevisiae deletion strains, growth OD

Measured: normalized growth

CC(=O)O[C@]1(C(C)=O)CCC2C3C=C(Cl)C4=CC(=O)[C@@H]5C[C@@H]5[C@]4(C)C3CC[C@@]21C (some centres undefined)
inactive: locus YAL021C, strain ccr4, stronger effect = lower value 1.06 | locus YAL026C, strain drs2, stronger effect = lower value 1.02 | locus YAL030W, strain snc1, stronger effect = lower value 1.01 | locus YBL061C, strain skt5, stronger effect = lower value 1.01 | locus YBR009C, strain hhf1, stronger effect = lower value 0.973 | locus YBR023C, strain chs3, stronger effect = lower value 1 | locus YBR171W, strain sec66, stronger effect = lower value 1.02 | locus YBR231C, strain swc5, stronger effect = lower value 1.03 | locus YBR279W, strain paf1, stronger effect = lower value 0.997 | locus YCL011C, strain gbp2, stronger effect = lower value 0.99 | locus YCL016C, strain dcc1, stronger effect = lower value 0.992 | locus YCL061C, strain MRC1, stronger effect = lower value 1.02 | locus YCL069W, strain vba3, stronger effect = lower value 1.01 | locus YCR088W, strain abp1, stronger effect = lower value 1.01 | locus YDL005C, strain med2, stronger effect = lower value 1 | locus YDL040C, strain nat1, stronger effect = lower value 1.01 | locus YDR001C, strain nth1, stronger effect = lower value 1.01 | locus YDR069C, strain doa4, stronger effect = lower value 1.04 | locus YDR137W, strain rgp1, stronger effect = lower value 0.968 | locus YDR159W, strain sac3, stronger effect = lower value 0.946 | locus YDR195W, strain ref2 1.05 | locus YDR297W, strain sur2, stronger effect = lower value 1.02 | locus YDR334W, strain swr1, stronger effect = lower value 1 | locus YDR335W, strain msn5, stronger effect = lower value 1.01 | locus YDR392W, strain spt3, stronger effect = lower value 0.861 | locus YEL003W, strain gim4, stronger effect = lower value 1.02 | locus YEL037C, strain rad23, stronger effect = lower value 1.02 | locus YEL061C, strain CIN8 (second series), stronger effect = lower value 1.01 | locus YER015W, strain faa2, stronger effect = lower value 1 | locus YER016W, strain bim1, stronger effect = lower value 1.01 | locus YER111C, strain swi4, stronger effect = lower value 1.02 | locus YER155C, strain BEM2 (second series), stronger effect = lower value 1.05 | locus YFR010W, strain ubp6, stronger effect = lower value 1.03 | locus YGL167C, strain pmr1, stronger effect = lower value 1.03 | locus YGL173C, strain kem1, stronger effect = lower value 1.02 | locus YGL227W, strain vid30, stronger effect = lower value 0.997 | locus YGL240W, strain doc1, stronger effect = lower value 1.02 | locus YGL253W, strain hxk2, stronger effect = lower value 0.973 | locus YHR013C, strain ard1, stronger effect = lower value 1.03 | locus YHR027C, strain rpn1, stronger effect = lower value 1.01 | locus YHR030C, strain SLT2, stronger effect = lower value 1.03 | locus YHR079C, strain IRE1, stronger effect = lower value 1.02 | locus YHR142W, strain chs7, stronger effect = lower value 0.988 | locus YJL092W, strain hpr5, stronger effect = lower value 1.02 | locus YJL095W, strain BCK1 (second series), stronger effect = lower value 1.02 | locus YJL095W, strain BCK1, stronger effect = lower value 1.02 | locus YJL115W, strain asf1, stronger effect = lower value 1.01 | locus YJL129C, strain trk1, stronger effect = lower value 1.01 | locus YJL154C, strain vps35, stronger effect = lower value 1.01 | locus YJL164C, strain tpk1, stronger effect = lower value 0.992 | locus YJL166W, strain qcr8, stronger effect = lower value 1.02 | locus YJR066W, strain TOR1, stronger effect = lower value 0.997 | locus YKL160W, strain elf1, stronger effect = lower value 1.01 | locus YKR026C, strain gcn3, stronger effect = lower value 1.01 | locus YKR091W, strain srl3, stronger effect = lower value 1.01 | locus YLL001W, strain dnm1, stronger effect = lower value 1.02 | locus YLL026W, stronger effect = lower value 1.01 | locus YLL041C, strain sdh2, stronger effect = lower value 1.01 | locus YLR027C, strain aat2, stronger effect = lower value 1.02 | locus YLR113W, strain HOG1, stronger effect = lower value 1.03 | locus YLR221C, strain rsa3, stronger effect = lower value 0.982 | locus YLR258W, strain gsy2, stronger effect = lower value 1.01 | locus YLR262C, strain YPT6 (second series), stronger effect = lower value 0.977 | locus YLR320W, strain mms22, stronger effect = lower value 0.979 | locus YLR342W, strain FKS1, stronger effect = lower value 1.01 | locus YLR357W, strain rsc2, stronger effect = lower value 0.999 | locus YLR370C, strain arc18, stronger effect = lower value 1.02 | locus YLR384C, strain iki3, stronger effect = lower value 1.01 | locus YML120C, strain ndi1, stronger effect = lower value 1.02 | locus YMR058W, strain fet3, stronger effect = lower value 1.02 | locus YMR125W, strain sto1, stronger effect = lower value 1.02 | locus YMR129W, stronger effect = lower value 1.01 | locus YMR205C, strain PFK2, stronger effect = lower value 0.991 | locus YMR231W, strain pep5, stronger effect = lower value 1.01 | locus YNL071W, strain lat1, stronger effect = lower value 0.963 | locus YNL183C, strain NPR1, stronger effect = lower value 0.986 | locus YNL209W, strain ssb2, stronger effect = lower value 0.999 | locus YNL248C, strain rpa49, stronger effect = lower value 1.01 | locus YNL322C, strain KRE1 (second series), stronger effect = lower value 1.01 | locus YNR049C, strain mso1, stronger effect = lower value 1 | locus YOR001W, strain rrp6, stronger effect = lower value 1.03 | locus YOR070C, strain gyp1, stronger effect = lower value 1 | locus YOR080W, strain dia2, stronger effect = lower value 1.02 | locus YOR083W, strain WHI5, stronger effect = lower value 0.983 | locus YOR106W, strain vam3, stronger effect = lower value 1.01 | locus YOR231W, strain MKK1, stronger effect = lower value 1.02 | locus YOR265W, strain rbl2, stronger effect = lower value 1.02 | locus YOR270C, strain vph1, stronger effect = lower value 0.954 | locus YOR290C, strain snf2, stronger effect = lower value 0.995 | locus YPL051W, strain arl3, stronger effect = lower value 1.01 | locus YPL078C, strain atp4, stronger effect = lower value 1.01 | locus YPL106C, strain sse1, stronger effect = lower value 1.04 | locus YPL240C, strain hsp82, stronger effect = lower value 1.02 | locus YPL256C, strain CLN2, stronger effect = lower value 1.03
